“And” between values parts separate entries of the source, which are not always exact repeats. Equal entries are not always repeated. Inconclusive results are not listed. Some compounds were tested as several samples or in several runs, with calls that do not always agree. The source made the active and inactive calls. The calls were made as follows: active = hit-call score of the fitted dose curve at least 0.9, where 1 is the maximum; inconclusive = response in the unintended direction; inactive = score below 0.9.

A short description of assay [1]: ATG_M_06_XSP2: Attagene TRANS-FACTORIAL Multi-Species (XSP2) HepG2 Assay for M06 Transcription Factor (Internal Marker) (AID 2283811).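 Also: hits are increases in signal above the DMSO baseline.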 In a few lines: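 Cells of the human liver line HepG2 carried transfected reporter transcription units and were treated for 24 h. Induced reporter transcripts were detected by fluorescence after RT-PCR and capillary electrophoresis, with activity fitted in the gain direction against DMSO.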

Assay [2] has as its system turtle Estrogen Receptor (ERa), gene 101933533. Nature of the assay: ATG_trERa_XSP2: Attagene TRANS-FACTORIAL Multi-Species (XSP2) HepG2 Assay for turtle Estrogen Receptor (ERa) (AID 2283812).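 Also: actives raise reporter signal above DMSO so AC50 reflects agonist activity.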 In short, it runs like this: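 Readout is reporter mRNA quantified by RT-PCR with capillary electrophoresis after 24 h compound exposure, increase relative to DMSO. Uses transiently transfected human HepG2 liver cells carrying a chimeric turtle ERa-Gal4 receptor driving GAL4-UAS reporters.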

Assay [3] has as its target Estrogen receptor beta (Homo sapiens) (UniProt Q92731). The assay is described as follows: ATG_hERb_XSP2: Attagene TRANS-FACTORIAL Multi-Species (XSP2) HepG2 Assay for human Estrogen Receptor (ERb) (AID 2283813).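 Also: actives raise reporter mRNA above DMSO so AC50 reflects agonist induction.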 In a few lines:
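Transient TRANS reporter system in HepG2: after 24 h of chemical, RNA is reverse-transcribed, reporter cDNA amplified, FAM-labelled and sized by capillary electrophoresis. Induction of the human ERb-Gal4 reporter is measured relative to DMSO.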

Assay [4] has as its system turtle Androgen Receptor (AR), gene 101947425. Nature of the assay: ATG_trAR_XSP2: Attagene TRANS-FACTORIAL Multi-Species (XSP2) HepG2 Assay for turtle Androgen Receptor (AR) (AID 2283815).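 As to AC50: potency for gain of reporter signal meaning activation above DMSO baseline.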 In a few lines:
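Reporter transcripts were quantified via RT-PCR and capillary electrophoresis and fitted upward against DMSO. Transiently transfected human HepG2 cells carrying NR-Gal4 chimeras were exposed 24 h, with 3 nM 6-alpha-fluorotestosterone plus 1.5 nM norgestrel added.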

The target in assay [5] is zebrafish Estrogen Receptor (ER1), esr1 (gene 259252) (UniProt P57717). Nature of the assay: ATG_zfER1_XSP2: Attagene TRANS-FACTORIAL Multi-Species (XSP2) HepG2 Assay for zebrafish Estrogen Receptor (ER1) (AID 2283816). In a few lines: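 After 24 h compound exposure, RNA from transfected HepG2 cells was reverse-transcribed and reporter transcripts resolved by capillary electrophoresis. The TRANS format reads exogenous zebrafish ER1-Gal4 chimera activity on GAL4-UAS elements; gain of signal against DMSO.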

In assay [6] the target is chicken Estrogen Receptor (ERa), ESR1 (gene 396099) (UniProt P06212). The assay is described as follows: ATG_chERa_XSP2: Attagene TRANS-FACTORIAL Multi-Species (XSP2) HepG2 Assay for chicken Estrogen Receptor (ERa) (AID 2283817).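 Also: actives raise reporter signal above DMSO so AC50 reflects ER activation.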 In short, it runs like this:
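Exogenous chicken ERa-Gal4 chimera activity was assessed in transfected human liver HepG2 cells after 24 h of treatment. Induced reporter mRNA was quantified fluorescently by capillary electrophoresis, with DMSO as baseline.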

In assay [7] the test system is zebrafish Estrogen Receptor (ER2a), gene 317734. The assay is described as follows: ATG_zfER2a_XSP2: Attagene TRANS-FACTORIAL Multi-Species (XSP2) HepG2 Assay for zebrafish Estrogen Receptor (ER2a) (AID 2283818).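 Also: hits raise reporter mRNA so AC50 reflects activation of zebrafish ER2a.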 In a few lines: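 Multiplexed trans-reporter readout: RT-PCR then capillary electrophoresis of reporter transcripts after 24 h compound treatment. Human HepG2 carries transfected zebrafish ER2a-Gal4 chimera; 3 nM 6-alpha-fluorotestosterone plus 1.5 nM norgestrel present. Induction scored against DMSO.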

Assay [8] concerns chicken Androgen Receptor (AR), gene 422165. Nature of the assay: ATG_chAR_XSP2: Attagene TRANS-FACTORIAL Multi-Species (XSP2) HepG2 Assay for chicken Androgen Receptor (AR) (AID 2283819).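 Also: hits raise reporter mRNA above DMSO so potency is for activation.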 In short, it runs like this:
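Readout is reporter mRNA induction via RT-PCR/capillary electrophoresis after 24 h chemical exposure, positive direction relative to DMSO. Transiently transfected HepG2 express chimeric chicken AR–GAL4; AR stimulated by 3 nM 6-alpha-fluorotestosterone and 1.5 nM norgestrel.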

Assay [9] deals with GAL4 Transcription Factor (Internal Marker), GAL4 (gene 855828) (UniProt P04386). The assay is described as follows: ATG_GAL4_XSP2: Attagene TRANS-FACTORIAL Multi-Species (XSP2) HepG2 Assay for GAL4 Transcription Factor (Internal Marker) (AID 2283814).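 Also: GAL4 reporter mRNA background control in MRTU transfected cells not a receptor target.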 On the procedure: ATG_XSP2_multi-species_TRANS is a cell-based, multiplexed assay created by modifying the existing Attagene TRANS-FACTORIAL system to include a panel of nuclear receptors from some or all the following species: human (Homo sapiens), mouse (Mus musculus), frog (Xenopus laevis), zebrafish (Danio rerio), chicken (Gallus gallus), and turtle (Chrysemys picta). The ECOTOX-FACTORIAL format uses HepG2, a human liver cell line, with measurements taken at 24 hours after chemical dosing in a 24-well plate. Xsp2 included 3 nM 6-alpha-fluorotestosterone and 1.5 nM norgestrel to stimulate the androgen receptor.ATG_GAL4_XSP2 is one of 29 assay components measured or calculated from the ATG_XSP2_multi-species_TRANS assay. It is designed to make measurements of mRNA induction, a form of inducible reporter, as detected with fluorescence intensity signals by Reverse transcription polymerase chain reaction (RT-PCR) and Capillary electrophoresis technology.This assay endpoint, ATG_GAL4_XSP2, was analyzed in the positive analysis fitting direction relative to DMSO as the negative control and baseline of activity. Using a type of inducible reporter, measures of mRNA for gain-of-signal activity can be used to understand the background control at the transcription factor-level as they relate to the gene. Furthermore, this assay endpoint can be referred to as a secondary readout, because this assay has produced multiple assay endpoints where this one serves a background control function. To generalize the intended target to other relatable targets, this assay endpoint is annotated to the background measurement intended target family, where the subfamily is baseline control.
Human liver HepG2 cells are transiently transfected with multiple reporter transcription units (MRTUs) in 6-well plates using FuGene 6 reagent (Roche; 3 ml FuGene/1 mg DNA). The MRTU constructs are regulated by a cis-regulating element (promoter). […] A major difference between the CIS and TRANS system is that in CIS activities of endogenous TFs are measured, whereas the TRANS assay evaluates changes in activities of exogenous, chimeric NR-Gal4 proteins. […] At the end of 24 hour incubation, total RNA was isolated using TriZol reagent (Invitrogen). The isolated RNA is then reverse-transcribed using oligo(dT) primer and Mo-MLV reverse transcriptase (Invitrogen) with DNAse I (Ambion) treatment for 30 min. […] The fragments were purified using Qiaquick PCR columns (Qiagen), analyzed on an ABI 3130xL genetic analyzer (Applied Biosystems) with peak positions identified by using a set of X-rhodamine (ROX)-labeled MapMarker1000 molecular weight standards (BioVentures). […]

Assay [10] has as its target human Androgen Receptor (AR), AR (gene 367) (UniProt P10275). Nature of the assay: ATG_hAR_XSP2: Attagene TRANS-FACTORIAL Multi-Species (XSP2) HepG2 Assay for human Androgen Receptor (AR) (AID 2283820). In a few lines:
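Reporter transcripts were measured by RT-PCR and capillary electrophoresis 24 h post-dosing, with gain of signal fitted against DMSO. Transiently transfected HepG2 cells expressed chimeric NR-Gal4 on GAL4-UAS reporters, with AR stimulated by 3 nM 6-alpha-fluorotestosterone and 1.5 nM norgestrel.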

Sequence of GAL4 Transcription Factor (Internal Marker), GAL4 (gene 855828) (P04386 whole entry, looked up, the tested form may be a part): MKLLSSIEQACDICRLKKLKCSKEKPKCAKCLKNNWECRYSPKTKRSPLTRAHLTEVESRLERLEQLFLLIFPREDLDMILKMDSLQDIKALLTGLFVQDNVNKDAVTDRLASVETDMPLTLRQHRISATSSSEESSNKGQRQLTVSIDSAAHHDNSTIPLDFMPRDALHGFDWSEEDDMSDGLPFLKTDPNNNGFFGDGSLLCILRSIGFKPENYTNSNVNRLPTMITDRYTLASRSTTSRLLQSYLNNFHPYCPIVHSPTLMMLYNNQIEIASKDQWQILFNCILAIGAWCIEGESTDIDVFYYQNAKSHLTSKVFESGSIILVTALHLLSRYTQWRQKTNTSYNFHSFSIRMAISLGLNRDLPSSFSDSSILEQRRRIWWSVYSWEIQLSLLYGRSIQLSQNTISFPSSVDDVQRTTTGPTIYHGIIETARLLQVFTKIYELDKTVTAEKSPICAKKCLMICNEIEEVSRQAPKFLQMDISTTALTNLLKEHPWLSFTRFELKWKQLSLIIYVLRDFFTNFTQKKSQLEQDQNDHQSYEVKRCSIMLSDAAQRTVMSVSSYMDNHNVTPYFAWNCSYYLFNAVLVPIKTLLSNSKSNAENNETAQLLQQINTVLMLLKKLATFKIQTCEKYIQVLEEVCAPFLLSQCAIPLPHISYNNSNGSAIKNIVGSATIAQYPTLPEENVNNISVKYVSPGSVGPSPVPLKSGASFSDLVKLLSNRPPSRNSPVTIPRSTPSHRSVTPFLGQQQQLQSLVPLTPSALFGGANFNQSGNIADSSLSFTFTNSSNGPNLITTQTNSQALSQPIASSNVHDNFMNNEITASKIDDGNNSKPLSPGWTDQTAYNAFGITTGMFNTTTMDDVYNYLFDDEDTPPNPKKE
Sequence of zebrafish Estrogen Receptor (ER1), esr1 (gene 259252) (P57717 whole entry, looked up, the tested form may be a part): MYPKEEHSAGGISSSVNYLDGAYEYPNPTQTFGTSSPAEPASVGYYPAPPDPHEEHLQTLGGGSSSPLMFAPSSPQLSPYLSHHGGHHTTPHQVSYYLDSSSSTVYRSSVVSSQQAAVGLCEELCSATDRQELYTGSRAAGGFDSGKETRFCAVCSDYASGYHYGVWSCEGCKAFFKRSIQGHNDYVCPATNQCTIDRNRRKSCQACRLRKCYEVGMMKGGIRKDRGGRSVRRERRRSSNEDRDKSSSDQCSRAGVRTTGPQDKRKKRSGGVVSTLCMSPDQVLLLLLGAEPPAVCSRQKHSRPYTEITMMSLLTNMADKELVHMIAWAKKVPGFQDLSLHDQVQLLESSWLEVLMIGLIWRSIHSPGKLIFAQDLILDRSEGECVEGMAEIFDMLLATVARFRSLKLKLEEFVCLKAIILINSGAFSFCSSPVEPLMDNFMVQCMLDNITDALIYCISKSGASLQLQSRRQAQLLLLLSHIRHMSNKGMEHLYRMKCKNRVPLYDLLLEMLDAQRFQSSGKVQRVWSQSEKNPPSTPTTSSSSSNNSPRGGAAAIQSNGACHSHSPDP
Sequence of chicken Estrogen Receptor (ERa), ESR1 (gene 396099) (P06212 whole entry, looked up, the tested form may be a part): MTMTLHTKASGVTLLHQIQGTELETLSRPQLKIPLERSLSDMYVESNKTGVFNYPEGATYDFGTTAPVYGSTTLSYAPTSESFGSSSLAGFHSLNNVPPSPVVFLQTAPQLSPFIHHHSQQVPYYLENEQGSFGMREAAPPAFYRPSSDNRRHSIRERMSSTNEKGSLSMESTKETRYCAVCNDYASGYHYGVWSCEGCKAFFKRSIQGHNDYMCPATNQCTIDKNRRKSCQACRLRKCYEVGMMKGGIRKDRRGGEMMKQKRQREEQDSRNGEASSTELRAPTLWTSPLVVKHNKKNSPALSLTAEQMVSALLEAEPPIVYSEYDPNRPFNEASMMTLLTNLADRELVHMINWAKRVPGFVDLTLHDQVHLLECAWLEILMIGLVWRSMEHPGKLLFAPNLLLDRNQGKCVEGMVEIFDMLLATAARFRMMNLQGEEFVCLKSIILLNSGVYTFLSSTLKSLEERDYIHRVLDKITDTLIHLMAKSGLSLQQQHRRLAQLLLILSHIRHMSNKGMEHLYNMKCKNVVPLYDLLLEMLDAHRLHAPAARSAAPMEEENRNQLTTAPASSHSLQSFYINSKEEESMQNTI
Sequence of Estrogen receptor beta (Homo sapiens) (Q92731 whole entry, looked up, the tested form may be a part): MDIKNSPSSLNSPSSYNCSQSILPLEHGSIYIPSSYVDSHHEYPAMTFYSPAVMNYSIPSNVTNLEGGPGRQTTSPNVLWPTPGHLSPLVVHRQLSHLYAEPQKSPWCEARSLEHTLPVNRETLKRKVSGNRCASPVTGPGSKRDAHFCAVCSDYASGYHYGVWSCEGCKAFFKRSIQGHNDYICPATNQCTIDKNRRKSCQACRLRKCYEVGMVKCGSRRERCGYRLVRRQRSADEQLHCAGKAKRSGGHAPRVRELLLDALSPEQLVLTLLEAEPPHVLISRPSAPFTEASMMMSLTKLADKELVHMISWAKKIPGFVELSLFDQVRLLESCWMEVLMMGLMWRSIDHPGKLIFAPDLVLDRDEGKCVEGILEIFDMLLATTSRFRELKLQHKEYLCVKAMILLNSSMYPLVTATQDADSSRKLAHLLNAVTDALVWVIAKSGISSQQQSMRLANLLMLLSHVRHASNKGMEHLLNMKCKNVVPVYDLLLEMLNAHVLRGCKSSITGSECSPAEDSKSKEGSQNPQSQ
Sequence of human Androgen Receptor (AR), AR (gene 367) (P10275 whole entry, looked up, the tested form may be a part): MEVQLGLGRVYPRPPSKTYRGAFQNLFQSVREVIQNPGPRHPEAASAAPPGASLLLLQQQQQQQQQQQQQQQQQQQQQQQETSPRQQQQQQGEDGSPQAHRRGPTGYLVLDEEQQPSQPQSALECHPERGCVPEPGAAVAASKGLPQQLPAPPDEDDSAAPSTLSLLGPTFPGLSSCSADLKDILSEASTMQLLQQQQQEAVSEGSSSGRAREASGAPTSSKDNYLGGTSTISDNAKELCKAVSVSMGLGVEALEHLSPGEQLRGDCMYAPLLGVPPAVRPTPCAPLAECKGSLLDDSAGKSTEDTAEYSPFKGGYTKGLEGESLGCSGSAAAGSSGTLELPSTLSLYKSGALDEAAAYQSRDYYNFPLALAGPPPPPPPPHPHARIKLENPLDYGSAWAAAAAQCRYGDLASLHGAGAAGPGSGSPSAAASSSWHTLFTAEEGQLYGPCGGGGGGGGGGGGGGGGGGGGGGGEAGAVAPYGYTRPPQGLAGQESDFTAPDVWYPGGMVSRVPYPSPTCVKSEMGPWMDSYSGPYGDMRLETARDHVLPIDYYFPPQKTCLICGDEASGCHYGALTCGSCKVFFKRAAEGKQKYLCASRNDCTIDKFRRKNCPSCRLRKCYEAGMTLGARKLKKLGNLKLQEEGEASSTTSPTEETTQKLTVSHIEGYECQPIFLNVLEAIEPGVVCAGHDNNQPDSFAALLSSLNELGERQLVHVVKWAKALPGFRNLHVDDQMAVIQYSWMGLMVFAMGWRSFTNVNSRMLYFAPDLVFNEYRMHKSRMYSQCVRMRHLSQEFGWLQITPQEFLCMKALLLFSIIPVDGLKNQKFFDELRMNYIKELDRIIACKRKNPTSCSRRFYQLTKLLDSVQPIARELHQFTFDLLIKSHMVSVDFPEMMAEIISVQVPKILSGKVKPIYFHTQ

As for `C[C@]12CCC(=O)C=C1CC[C@@H]1[C@@H]2CC[C@]2(C)C(=O)CC[C@@H]12`, the call in assay [1], in assay [3], in [4], in assay [5] and in assay [8] was inactive. Also, the AC50 was 12.9 nM (active) and 12 nM (active) in [2]; 0.0192 µM (active) in [3]; 2.08 µM (active) in assay [4]; 3.13 µM (active) in assay [5]; 9.2 nM (active) and 10.8 nM (active) in [6]; 28.2 nM (active) and 100 nM (active) in [7]. Moreover, in assay [8], the AC50 is 0.379 µM (active).
With `Oc1ccc(C(c2ccc(O)cc2)(C(F)(F)F)C(F)(F)F)cc1`, the AC50 in assay [2] is 226 nM (active); in assay [5] it was 0.336 µM (active); in assay [6] it was 233 nM (active); in assay [7] it was 101 nM (active) and 587 nM (active). Besides, the call in assay [3], in assay [9], in assay [5], in assay [6] and in [8] was inactive.
Consider `c1cc2ccc3cccc4ccc(c1)c2c34`, for which the AC50 in assay [2] is 167 µM (active) and 27.8 µM (active); in assay [6], 13.9 µM (active) and 25.4 µM (active). Also, the result in assay [9], in assay [5] and in [7] was inactive.
Consider `CC(C)(c1ccccc1)c1ccc(O)cc1`, for which the molecule was called inactive in [1] and in assay [7]. The AC50 in assay [2] was 516 nM (active); in assay [3], 0.531 µM (active); in assay [5], 6.4 µM (active); in assay [6] it was 1150 nM (active).
As for `CC(C)(O)C(=O)Nc1ccc([N+](=O)[O-])c(C(F)(F)F)c1`, the call in assay [1], in [2], in [3], in assay [9], in [5] and in assay [6] was inactive. Further, the result in [7] was inactive.
Take `CCC(=O)O[C@H]1CC[C@H]2[C@@H]3CCC4=CC(=O)CC[C@]4(C)[C@H]3CC[C@]12C`: the result in [1], in assay [3], in [4], in assay [5], in assay [8] and in assay [10] was inactive. Moreover, the AC50 was 17.3 nM (active) and 5.27 nM (active) in assay [2]; 12.6 nM (active) and 25.4 nM (active) in [6]; 27.7 nM (active) and 13.2 nM (active) in [7]; 0.0247 µM (active) in assay [8].
On to `CC(c1ccc(O)cc1)(c1ccc(O)cc1)c1ccc(O)cc1`, for which the call in assay [1], in assay [2], in assay [4], in assay [5], in assay [6] and in [7] was inactive. For the same molecule, in [8], the molecule was classed as inactive. For the same molecule, the concentration at half-maximal activity (AC50) in assay [8] was 0.314 µM (active).
Consider `CCOC(=O)C(O)(c1ccc(Cl)cc1)c1ccc(Cl)cc1`, for which the outcome in assay [1], in assay [2], in [3], in [5], in [6] and in assay [7] was inactive. In addition, the AC50 was 6680 nM (active) in assay [2] and 8820 nM (active) in assay [6].
Consider `ClC(Cl)=C(c1ccc(Cl)cc1)c1ccc(Cl)cc1`, for which the figures for the AC50 in assay [2] and in assay [6] were 10000 nM (active) and 3270 nM (active), respectively. The outcome in assay [5] and in assay [7] was inactive.
`Cc1cc(-c2ccc(N)c(C)c2)ccc1N`: the concentration at half-maximal activity (AC50) in [2] was 6.32 µM (active) and 13.2 µM (active); in assay [5], 65.7 µM (active) and 100 µM (active) and 81.1 µM (active); in [6], 7.48 µM (active) and 27.1 µM (active) and 17.7 µM (active); in [7], 4.47 µM (active) and 11 µM (active) and 6.8 µM (active). Also, the molecule was called inactive in assay [9].
On to `C[C@]12CCC(=O)C=C1CC[C@@H]1[C@@H]2CC[C@@]2(C)[C@H]1CC[C@]2(C)O`, for which, in assay [1], the molecule was called inactive. In addition, the AC50 in [2] is 2.1 nM (active); in [4] it was 0.00341 µM (active); in assay [5], 0.0516 µM (active); in assay [6], 2.03 nM (active); in assay [7], 2.5 nM (active); in [8] it was 0.000725 µM (active).
As to `Clc1ccc(C(c2ccccc2Cl)C(Cl)(Cl)Cl)cc1` (configuration not stated), the call in [1], in assay [3] and in assay [5] was inactive. For the same molecule, the AC50 in [2] was 1140 nM (active); in [6] it was 656 nM (active); in assay [7] it was 1580 nM (active).

In general, AC50 refers to the concentration giving half of the maximal activity seen.
